# Several values for one entry are separate records, joined by “and”; a condition that tells them apart may be missing. Equal values may be shown once. Among all 5,500 compounds or so, about 2,000 (36%) were called active. Not shown: some 18% with an inconclusive outcome. This is one part of the list. Unmarked numbers belong to inactive results. No stated cut-off is given here; in the data, active means normalized growth mostly below about 0.91 (no sharp cut-off); inconclusive means no clear call, values can overlap the other calls; inactive means mostly above about 0.92.
# Assay: chemical genetic growth profiling, strain panel (AID 1159580);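 further: tested at 20 µM; growth read once vehicle control cultures reached saturation at 30 °C; 1 = growth at the plate median or of vehicle wells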
# Conditions: S. cerevisiae deletion strains, growth OD
structure (smiles),measurement,setting,value
COc1ccc(-c2c(O)c3c(OC)c4c(cc3oc2=O)OC(C)(C)C=C4)cc1,normalized growth,"locus YAL013W, strain DEP1, stronger effect = lower value",0.959
same,normalized growth,"locus YAL021C, strain ccr4, stronger effect = lower value",0.938
same,normalized growth,"locus YAL026C, strain drs2, stronger effect = lower value",0.952
same,normalized growth,"locus YAL030W, strain snc1, stronger effect = lower value",0.951
same,normalized growth,"locus YBL061C, strain skt5, stronger effect = lower value",0.942
same,normalized growth,"locus YBR009C, strain hhf1, stronger effect = lower value",0.953
same,normalized growth,"locus YBR021W, strain FUR4, stronger effect = lower value",0.946
same,normalized growth,"locus YBR023C, strain chs3, stronger effect = lower value",0.947
same,normalized growth,"locus YBR171W, strain sec66, stronger effect = lower value",0.919
same,normalized growth,"locus YBR229C, strain ROT2, stronger effect = lower value",0.951
same,normalized growth,"locus YBR231C, strain swc5, stronger effect = lower value",0.954
same,normalized growth,"locus YBR279W, strain paf1, stronger effect = lower value",0.972
same,normalized growth,"locus YCL011C, strain gbp2, stronger effect = lower value",0.957
same,normalized growth,"locus YCL016C, strain dcc1, stronger effect = lower value",0.955
same,normalized growth,"locus YCL029C, strain bik1, stronger effect = lower value",0.937
same,normalized growth,"locus YCL061C, strain MRC1, stronger effect = lower value",0.945
same,normalized growth,"locus YCL069W, strain vba3, stronger effect = lower value",0.955
same,normalized growth,"locus YCR088W, strain abp1, stronger effect = lower value",0.947
same,normalized growth,"locus YDL005C, strain med2, stronger effect = lower value",0.966
same,normalized growth,"locus YDL035C, strain GPR1, stronger effect = lower value",1
same,normalized growth,"locus YDL040C, strain nat1, stronger effect = lower value",0.95
same,normalized growth,"locus YDL074C, strain BRE1, stronger effect = lower value",0.967
same,normalized growth,"locus YDL101C, strain DUN1, stronger effect = lower value",0.962
same,normalized growth,"locus YDL185W, strain tfp1, stronger effect = lower value",0.944
same,normalized growth,"locus YDL192W, strain arf1, stronger effect = lower value",0.959
same,normalized growth,"locus YDR001C, strain nth1, stronger effect = lower value",0.948
same,normalized growth,"locus YDR069C, strain doa4, stronger effect = lower value",0.992
same,normalized growth,"locus YDR101C, strain arx1, stronger effect = lower value",0.961
same,normalized growth,"locus YDR137W, strain rgp1, stronger effect = lower value",0.845 (active)
same,normalized growth,"locus YDR150W, strain NUM1, stronger effect = lower value",0.936
same,normalized growth,"locus YDR159W, strain sac3, stronger effect = lower value",1.01
same,normalized growth,"locus YDR162C, strain NBP2, stronger effect = lower value",0.962
same,normalized growth,"locus YDR195W, strain ref2",0.981
same,normalized growth,"locus YDR297W, strain sur2, stronger effect = lower value",1.02
same,normalized growth,"locus YDR318W, strain mcm21, stronger effect = lower value",0.936
same,normalized growth,"locus YDR334W, strain swr1, stronger effect = lower value",0.955
same,normalized growth,"locus YDR335W, strain msn5, stronger effect = lower value",0.971
same,normalized growth,"locus YDR388W, stronger effect = lower value",0.924 (active)
same,normalized growth,"locus YDR392W, strain spt3, stronger effect = lower value",0.725 (active)
same,normalized growth,"locus YDR502C, strain sam2, stronger effect = lower value",0.891 (active)
same,normalized growth,"locus YEL003W, strain gim4, stronger effect = lower value",0.958
same,normalized growth,"locus YEL037C, strain rad23, stronger effect = lower value",0.962
same,normalized growth,"locus YEL061C, strain CIN8 (second series), stronger effect = lower value",0.957
same,normalized growth,"locus YER015W, strain faa2, stronger effect = lower value",0.975
same,normalized growth,"locus YER016W, strain bim1, stronger effect = lower value",0.951
same,normalized growth,"locus YER110C, stronger effect = lower value",0.949
same,normalized growth,"locus YER111C, strain swi4, stronger effect = lower value",0.969
same,normalized growth,"locus YER155C, strain BEM2 (second series), stronger effect = lower value",0.963
same,normalized growth,"locus YER155C, strain BEM2, stronger effect = lower value",0.956
same,normalized growth,"locus YER167W, strain BCK2, stronger effect = lower value",0.954
same,normalized growth,"locus YFR010W, strain ubp6, stronger effect = lower value",0.967
same,normalized growth,"locus YGL078C, strain dbp3, stronger effect = lower value",0.99
same,normalized growth,"locus YGL086W, strain mad1, stronger effect = lower value",0.949
same,normalized growth,"locus YGL167C, strain pmr1, stronger effect = lower value",0.92
same,normalized growth,"locus YGL173C, strain kem1, stronger effect = lower value",0.958
same,normalized growth,"locus YGL227W, strain vid30, stronger effect = lower value",0.953
same,normalized growth,"locus YGL240W, strain doc1, stronger effect = lower value",0.989
same,normalized growth,"locus YGL248W, strain PDE1, stronger effect = lower value",0.979
same,normalized growth,"locus YGL253W, strain hxk2, stronger effect = lower value",0.949
same,normalized growth,"locus YGR078C, strain PAC10, stronger effect = lower value",0.984
same,normalized growth,"locus YGR135W, strain pre9, stronger effect = lower value",0.931
same,normalized growth,"locus YGR252W, strain gcn5, stronger effect = lower value",0.96
same,normalized growth,"locus YHR013C, strain ard1, stronger effect = lower value",0.959
same,normalized growth,"locus YHR027C, strain rpn1, stronger effect = lower value",0.973
same,normalized growth,"locus YHR030C, strain SLT2, stronger effect = lower value",0.956 and 1
same,normalized growth,"locus YHR079C, strain IRE1 (second series), stronger effect = lower value",0.953
same,normalized growth,"locus YHR079C, strain IRE1, stronger effect = lower value",0.992
same,normalized growth,"locus YHR094C, strain hxt1, stronger effect = lower value",0.939
same,normalized growth,"locus YHR129C, strain ARP1, stronger effect = lower value",0.972
same,normalized growth,"locus YHR142W, strain chs7, stronger effect = lower value",0.925
same,normalized growth,"locus YHR200W, strain rpn10, stronger effect = lower value",0.946
same,normalized growth,"locus YIL066C, strain RNR3, stronger effect = lower value",0.957
same,normalized growth,"locus YIL073C, strain SPO22, stronger effect = lower value",0.919
same,normalized growth,"locus YIL125W, strain kgd1, stronger effect = lower value",0.978
same,normalized growth,"locus YIR030C, strain dcg1, stronger effect = lower value",0.958
same,normalized growth,"locus YJL092W, strain hpr5, stronger effect = lower value",0.946
same,normalized growth,"locus YJL095W, strain BCK1 (second series), stronger effect = lower value",0.954
same,normalized growth,"locus YJL095W, strain BCK1, stronger effect = lower value",0.944 and 0.971
same,normalized growth,"locus YJL115W, strain asf1, stronger effect = lower value",0.962
same,normalized growth,"locus YJL129C, strain trk1, stronger effect = lower value",0.789 (active)
same,normalized growth,"locus YJL134W, strain LCB3, stronger effect = lower value",0.942
same,normalized growth,"locus YJL154C, strain vps35, stronger effect = lower value",0.958
same,normalized growth,"locus YJL164C, strain tpk1, stronger effect = lower value",0.967
same,normalized growth,"locus YJL166W, strain qcr8, stronger effect = lower value",0.966
same,normalized growth,"locus YJL168C, strain set2, stronger effect = lower value",0.93 (active)
same,normalized growth,"locus YJL187C, strain SWE1 (second series), stronger effect = lower value",0.943
